# Data taken from PubChem BioAssay.
# A number with no mark means an inactive call. How the calls were made is not given here.
# Molecular target: Pantothenate synthetase (Mycobacterium tuberculosis (strain ATCC 25618 / H37Rv)) (UniProt P9WIL5)
# Assay: Coupled enzyme confirmation of inhibitors against recombinant Mtb PanC (AID 375);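 further: 0% = full reaction with vehicle and 100% = no enzyme background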
# Settings: coupled enzyme assay; at 10 µM, active compounds read high
# Sequence of Pantothenate synthetase (Mycobacterium tuberculosis (strain ATCC 25618 / H37Rv)) (P9WIL5 whole entry, looked up): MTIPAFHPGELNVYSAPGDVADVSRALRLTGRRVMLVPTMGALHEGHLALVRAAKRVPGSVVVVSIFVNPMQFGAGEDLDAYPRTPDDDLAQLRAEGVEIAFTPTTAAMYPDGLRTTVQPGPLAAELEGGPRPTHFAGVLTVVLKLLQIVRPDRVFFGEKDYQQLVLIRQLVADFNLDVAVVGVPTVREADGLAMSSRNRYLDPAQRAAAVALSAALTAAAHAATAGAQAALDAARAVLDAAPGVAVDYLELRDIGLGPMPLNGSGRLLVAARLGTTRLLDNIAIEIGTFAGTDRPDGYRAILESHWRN
row,Structure (SMILES),inhibition [%]
1,CCCCn1nnc(NC(=O)Cc2ccc(Cl)cc2)n1,0
2,CCOc1cc(-c2nc3ccccn3c2NCC2CCCO2)ccc1O (stereo not given),0
3,Cn1c(C(=O)NCCN2CCN(c3ccccc3F)CC2)cc2c(=O)n(C)c3ccccc3c21,7
4,O=C(Cn1ncc2ccccc21)N1CCN(c2cccc(C(F)(F)F)c2)CC1,2
5,CCn1c(=O)cc(SCC(=O)NCC2CCCO2)c2ccccc21 (stereo not given),6
6,CCOc1cc(N2CCOCC2)c(OCC)cc1NC(=O)CSc1cccc[n+]1[O-],3
7,Brc1ccc2ncnc(Nc3ccc(N4CCOCC4)cc3)c2c1,0
8,CCOc1cccc(-c2nnc3n2N=C(c2cc(OC)ccc2OC)CS3)c1,8
9,N#Cc1nc(-c2ccco2)oc1NCc1ccco1,11
10,COCCNC(=O)c1snc2ccc(Cl)cc12,0
11,CC1Cc2cc(/C(O)=C3/C(=O)C(=O)N(CCN4CCOCC4)C3c3cccc(O)c3)ccc2O1 (stereo not given),6
12,COC(=O)c1ccc(Cl)c(NC(C)=O)c1,4
13,CCOCCCNC(=O)CCNS(=O)(=O)c1ccc(C)cc1,2
14,COc1ccc(OC)c2[nH]c(=O)c(CCNC(=O)C(C)C)cc12,0
15,O=C(CCn1c(=O)sc2ccccc21)NCc1ccc2c(c1)OCO2,0
16,CCOC(=O)N1CCN(C(=O)CN(C)S(=O)(=O)c2ccc(OC)c(OC)c2)CC1,0
17,Cc1cc(S(=O)(=O)NC2CCCCC2)ccc1OCC(=O)NCc1ccccn1,0
18,O=C(NCc1cccs1)c1cc2c(s1)-c1ccccc1OC2,0
19,Cc1c(Br)c(C(F)(F)F)nn1CC(=O)NCCN1CCOCC1,0
20,Cc1cc(C)n(CC(=O)NC2CCCCC2)n1,0

row,Structure (SMILES),inhibition [%]
1,Oc1ccc2cccnc2c1,7
2,CCOC(=O)c1sc(NC(=O)c2noc3c2CCCC3)c(C(=O)OCC)c1C,0
3,CSCCC(NC(=O)c1ccco1)C(=O)OC(C)C(=O)NC(=O)NC1CCCCC1 (stereo not given),0
4,CC1(C)C2CCC1(CS(=O)(=O)NCc1ccc(C(=O)O)cc1)C(=O)C2 (stereo not given),0
5,O=C(NC1CCCc2ccccc21)C1CCN(S(=O)(=O)c2cnc[nH]2)CC1 (stereo not given),2
6,CC(C)CCNC(=O)NC(=O)COc1ccccc1C#N,4
7,Cc1cc(N)n2nc(-c3ccccc3)cc2n1,0
8,Fc1ccc(C(c2nnnn2Cc2ccco2)N2CCN(C3CCCCC3)CC2)cc1 (stereo not given),0
9,O=C(Nc1ccccc1)C1=C(O)CC(c2ccoc2)CC1=Nc1ccccc1 (stereo not given),0
10,CN(C)Cc1cn(CCC(=O)O)c2ccccc12,1
11,CCOc1ccc2nc(SCC(=O)Nc3ncccn3)[nH]c2c1,0
12,Cc1ccc(C2c3sc(=O)[nH]c3SC3C(=O)NC(=O)C32)cc1 (stereo not given),0
13,Cn1c(=O)oc2cc(S(=O)(=O)N3CCC(C(=O)Nc4ccc(OC(F)(F)F)cc4)CC3)ccc21,0
14,Cc1cc(NC(=O)c2cnn3c(C(F)F)cc(C4CC4)nc23)no1,0
15,O=C(NCc1ccco1)c1cccc(-c2nnc(-c3ccccc3)o2)c1,0
16,CN(C)C(=O)N1CCC(C(=O)NC2CCCCCCC2)CC1,0
17,CC(C)(C)c1cc(C(=O)O)nn1-c1ccccc1,0
18,C=CCOC(=O)C(C#N)c1nc2ccccc2nc1N1CCN(Cc2ccccc2)CC1 (stereo not given),2
19,CCn1c(Cc2ccccc2)nnc1SCC(=O)Nc1nc2ccccc2s1,2
20,CC(=O)Nc1c(Cl)n(C(C)=O)c2ccccc12,7
